From the supplement of paper PMC8728848
The entries come from a sample that favours the strongest signals as a whole.

What was measured:
Test in all cases: glycan array binding signal (z-score within array); higher = stronger binding
Conditions in all cases: glycan notation: IUPAC condensed, linker removed
[1] = biological target: Fuc(a1-2)Gal(b1-3)GlcNAc(b1-3)[Fuc(a1-2)Gal(b1-3)GlcNAc(b1-6)]GalNAc
How it was run: (§1)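 Columns mapping to the same glycan were averaged after glycan names were converted to IUPAC-condensed notation. The data come from 3228 arrays in the Consortium for Functional Glycomics database, limited to those with an available protein sequence. Binding is reported as a within-array Z-score averaged across arrays of one protein sequence and across linkers.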

[2] = biological target: Fuc(a1-2)Gal(b1-4)[Fuc(a1-3)]GlcNAc(b1-3)Gal(b1-4)[Fuc(a1-3)]GlcNAc
How it was run: as §1

[3] = biological target: Fuc(a1-2)[Gal(a1-3)]Gal(b1-3)GlcNAc
How it was run: as §1

[4] = biological target: Fuc(a1-2)[Gal(a1-3)]Gal(b1-4)GlcNAc(b1-3)GalNAc
How it was run: as §1

[5] = biological target: Gal(a1-3)Gal(b1-4)Glc
How it was run: as §1

[6] = biological target: Gal(a1-3)Gal(b1-4)GlcNAc(b1-2)Man(a1-3)[Gal(a1-3)Gal(b1-4)GlcNAc(b1-2)Man(a1-6)]Man(b1-4)GlcNAc(b1-4)GlcNAc
How it was run: as §1

[7] = biological target: Gal(a1-4)Gal(b1-3)GlcNAc(b1-2)Man(a1-3)[Gal(a1-4)Gal(b1-3)GlcNAc(b1-2)Man(a1-6)]Man(b1-4)GlcNAc(b1-4)GlcNAc
How it was run: as §1

[8] = biological target: Gal(b1-2)Gal
How it was run: as §1

[9] = biological target: Gal(b1-3)GalNAc(a1-3)[Fuc(a1-2)]Gal(b1-4)Glc
How it was run: as §1

[10] = biological target: Gal(b1-3)GalNAc(b1-3)Gal(a1-4)Gal(b1-4)Glc
How it was run: as §1

[11] = biological target: Gal(b1-3)GalNAc(b1-4)Gal(b1-4)Glc
How it was run: as §1

[12] = biological target: Gal(b1-3)GlcNAc(b1-3)Gal(b1-3)GlcNAc
How it was run: as §1

[13] = biological target: Gal(b1-3)GlcNAc6S
How it was run: as §1

[14] = biological target: Gal(b1-3)[Fuc(a1-4)]GlcNAc(b1-2)Man(a1-3)[Gal(b1-3)[Fuc(a1-4)]GlcNAc(b1-2)Man(a1-6)]Man(b1-4)GlcNAc(b1-4)[Fuc(a1-6)]GlcNAc
How it was run: as §1

[15] = biological target: Gal(b1-4)GlcNAc(b1-2)Man(a1-6)[GlcNAc(b1-2)Man(a1-3)]Man(b1-4)GlcNAc(b1-4)GlcNAc
How it was run: as §1

[16] = biological target: Gal(b1-4)GlcNAc(b1-2)[Gal(b1-4)GlcNAc(b1-4)]Man(a1-3)[GlcNAc(b1-4)][Gal(b1-4)GlcNAc(b1-2)Man(a1-6)]Man(b1-4)GlcNAc(b1-4)GlcNAc
How it was run: as §1

[17] = biological target: Gal(b1-4)GlcNAc(b1-3)Gal(b1-4)GlcNAc(b1-2)Man(a1-3)[Gal(b1-4)GlcNAc(b1-3)Gal(b1-4)GlcNAc(b1-2)Man(a1-6)]Man(b1-4)GlcNAc(b1-4)GlcNAc
How it was run: as §1

[18] = biological target: Gal(b1-4)GlcNAc(b1-3)Gal(b1-4)GlcNAc(b1-3)Gal(b1-4)GlcNAc(b1-2)Man(a1-3)[Gal(b1-4)GlcNAc(b1-3)Gal(b1-4)GlcNAc(b1-3)Gal(b1-4)GlcNAc(b1-2)Man(a1-6)]Man(b1-4)GlcNAc(b1-4)[Fuc(a1-6)]GlcNAc
How it was run: as §1

[19] = biological target: Gal(b1-4)GlcNAc(b1-3)Gal(b1-4)GlcNAc(b1-3)Gal(b1-4)GlcNAc(b1-3)Gal(b1-4)GlcNAc(b1-2)Man(a1-3)[Gal(b1-4)GlcNAc(b1-3)Gal(b1-4)GlcNAc(b1-3)Gal(b1-4)GlcNAc(b1-3)Gal(b1-4)GlcNAc(b1-2)Man(a1-6)]Man(b1-4)GlcNAc(b1-4)GlcNAc
How it was run: as §1

[20] = biological target: Gal(b1-4)GlcNAc(b1-3)Gal(b1-4)GlcNAc(b1-3)Gal(b1-4)GlcNAc(b1-3)Gal(b1-4)GlcNAc(b1-2)Man(a1-3)[Gal(b1-4)GlcNAc(b1-3)Gal(b1-4)GlcNAc(b1-3)Gal(b1-4)GlcNAc(b1-3)Gal(b1-4)GlcNAc(b1-2)Man(a1-6)]Man(b1-4)GlcNAc(b1-4)[Fuc(a1-6)]GlcNAc
How it was run: as §1

[21] = biological target: Gal(b1-4)GlcNAc(b1-3)Gal(b1-4)GlcNAc(b1-3)Gal(b1-4)GlcNAc(b1-3)Gal(b1-4)GlcNAc(b1-2)[Gal(b1-4)GlcNAc(b1-3)Gal(b1-4)GlcNAc(b1-3)Gal(b1-4)GlcNAc(b1-3)Gal(b1-4)GlcNAc(b1-6)]Man(a1-6)[Gal(b1-4)GlcNAc(b1-3)Gal(b1-4)GlcNAc(b1-3)Gal(b1-4)GlcNAc(b1-3)Gal(b1-4)GlcNAc(b1-2)Man(a1-3)]Man(b1-4)GlcNAc(b1-4)[Fuc(a1-6)]GlcNAc
How it was run: as §1

[22] = biological target: Gal(b1-4)GlcNAc(b1-3)Gal(b1-4)GlcNAc(b1-3)Gal(b1-4)GlcNAc(b1-3)Gal(b1-4)GlcNAc(b1-3)Gal(b1-4)GlcNAc(b1-2)Man(a1-3)[Gal(b1-4)GlcNAc(b1-3)Gal(b1-4)GlcNAc(b1-3)Gal(b1-4)GlcNAc(b1-3)Gal(b1-4)GlcNAc(b1-3)Gal(b1-4)GlcNAc(b1-2)Man(a1-6)]Man(b1-4)GlcNAc(b1-4)GlcNAc
How it was run: as §1

[23] = biological target: Gal(b1-4)GlcNAc(b1-3)Gal(b1-4)GlcNAc(b1-3)Gal(b1-4)GlcNAc(b1-3)Gal(b1-4)GlcNAc(b1-3)Gal(b1-4)GlcNAc(b1-2)Man(a1-3)[Gal(b1-4)GlcNAc(b1-3)Gal(b1-4)GlcNAc(b1-3)Gal(b1-4)GlcNAc(b1-3)Gal(b1-4)GlcNAc(b1-3)Gal(b1-4)GlcNAc(b1-2)Man(a1-6)]Man(b1-4)GlcNAc(b1-4)[Fuc(a1-6)]GlcNAc
How it was run: as §1

[24] = biological target: Gal(b1-4)GlcNAc(b1-3)Gal(b1-4)GlcNAc(b1-3)Gal(b1-4)GlcNAc(b1-3)Gal(b1-4)GlcNAc(b1-3)Gal(b1-4)GlcNAc(b1-2)[Gal(b1-4)GlcNAc(b1-3)Gal(b1-4)GlcNAc(b1-3)Gal(b1-4)GlcNAc(b1-3)Gal(b1-4)GlcNAc(b1-3)Gal(b1-4)GlcNAc(b1-6)]Man(a1-6)[Gal(b1-4)GlcNAc(b1-3)Gal(b1-4)GlcNAc(b1-3)Gal(b1-4)GlcNAc(b1-3)Gal(b1-4)GlcNAc(b1-3)Gal(b1-4)GlcNAc(b1-2)Man(a1-3)]Man(b1-4)GlcNAc(b1-4)[Fuc(a1-6)]GlcNAc
How it was run: as §1

B1: Epa9 (Candida glabrata), CAGL0A01386g (protein)
chain: MGSSHHHHHHSSGLVPRGSHMDITPFAHYPRPEGCSSPPNAVSVGLHMDLYNYPYLYVKNPRTGFTNDTDSDADGETDGDSAGGIEGRAGQCWNPEYQDPNFPRYGYKKYGSFGSSDHVNGKISWDHNEFKEGCKPIMARLPTAYNYPAKITFSNFTMVLSGYFKPKSTGLYKFEIHADDFILFNFGSKNAFECCNREESIDNFGPYVAYAMWPNEADQELEVYLFEDSYYPIRLFYNNRDYHSKFMVGFYPPNTEEITYDFDGYLYMLDDTGNECKDSIRYKTVCDD
glycan array binding signal (z-score) [1]: -0.296
glycan array binding signal (z-score) [2]: -0.521
glycan array binding signal (z-score) [3]: -0.32
glycan array binding signal (z-score) [4]: -0.304
glycan array binding signal (z-score) [5]: 0.746
glycan array binding signal (z-score) [6]: 4.07
glycan array binding signal (z-score) [7]: 4.05
glycan array binding signal (z-score) [8]: 0.38
glycan array binding signal (z-score) [9]: 1.58
glycan array binding signal (z-score) [10]: 1.98
glycan array binding signal (z-score) [11]: 4.13
glycan array binding signal (z-score) [12]: -0.11
glycan array binding signal (z-score) [13]: -0.028
glycan array binding signal (z-score) [14]: -0.377
glycan array binding signal (z-score) [15]: 0.1
glycan array binding signal (z-score) [16]: 1.34
glycan array binding signal (z-score) [17]: 1.3
glycan array binding signal (z-score) [18]: 3.45
glycan array binding signal (z-score) [19]: 4.82
glycan array binding signal (z-score) [20]: 4.74
glycan array binding signal (z-score) [21]: 5.31
glycan array binding signal (z-score) [22]: 5.73
glycan array binding signal (z-score) [23]: 5.38
glycan array binding signal (z-score) [24]: 6.29
